Assay outcomes from PubChem BioAssay.
Most compounds without a hit are left out; they make up all but 7.5% or so of the library.
Giardia FBPA inh: inhibitors of Giardia lamblia fructose-1,6-bisphosphate aldolase. 290,000 compounds, 0.71% hits. purified Giardia FBPA. Potency, µM (doses to about 59.6 µM), usual class: inhibitors; also: nearly all actives have a fitted effect of over 55% in size
Target sequence (A8B2U2 whole entry, looked up): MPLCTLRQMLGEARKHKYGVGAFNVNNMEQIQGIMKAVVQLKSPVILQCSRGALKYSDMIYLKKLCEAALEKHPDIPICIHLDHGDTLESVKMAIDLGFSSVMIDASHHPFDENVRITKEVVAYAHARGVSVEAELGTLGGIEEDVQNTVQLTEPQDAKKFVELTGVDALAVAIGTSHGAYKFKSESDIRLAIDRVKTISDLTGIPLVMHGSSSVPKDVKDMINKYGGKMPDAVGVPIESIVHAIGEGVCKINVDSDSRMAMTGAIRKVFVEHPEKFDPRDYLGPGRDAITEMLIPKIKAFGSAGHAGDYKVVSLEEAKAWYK
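40 nM FBPA preincubated 10 min at RT with compound (up to 57.5 uM final), then substrate plus GAPDH/TPI/NAD/arsenate coupling and diaphorase/resazurin added. Fluorescence read after 20 min at RT, 525/598 nm.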
HCMV antiviral: inhibitors of human cytomegalovirus. activity change, negative = inhibition, % at 57.5 µM. 410,000 compounds, 4.5% hits. HFF cells, HCMV-luciferase reporter, 72 h; active compounds read low; in the data active = activity change below about -60%; inconclusive = no clear call, values can overlap the other calls; inactive = above about -39%
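Cell-based, HFFs, 1000 cells/well, 16 h 37C; cpds in DMSO + HCMV-luc, MOI 1 PFU/cell; 72 h 37C; OneGlo luminescence after 5 min RT; norm. to buffer vs Salinomycin 10uM.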
Vaccinia mCherry: inhibitors of vaccinia virus infection (mCherry reporter signal); Vaccinia virus mCherry reporter infection, fluorescence; Potency, µM (doses to about 36.5 µM), actives largely listed as inhibitors; 310,000 compounds, 0.63% hits; AID 720579; calls by dose curve; tested in A549 cells; also: nearly all actives have a fitted effect of over 35% in size
FMDV antiviral: antivirals against foot and mouth disease virus. 410,000 compounds, 1.2% hits. FMDV antiviral cell-based qHTS. Potency, µM (titrated, usually from 57.9 µM), hits mostly inhibitors. AID 1159524; calls by dose curve; tested in HEK293T cells; also: read-out not given here; nearly all actives have a fitted effect of over 45% in size
HCV inhibitor: blocks hepatitis C virus. Huh7.5.1 HCVcc-Cre infection, luciferase reporter, 44 h. Potency, µM (titrated, usually from 41.8 µM), actives largely listed as inhibitors. 340,000 compounds, 3.4% hits. AID 651820
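1,000 cells/well; 4 h culture; + compound; + HCVcc-Cre (~0.5 moi); 44 h; luciferase substrate, RT 15 min; read 15 sec.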
Vaccinia Venus: vaccinia inhibition (Venus reporter); 330,000 compounds, 0.46% hits; Vaccinia virus Venus reporter expression, fluorescence; Potency, µM (titrated, usually from 36.5 µM), most hits filed as inhibitors; AID 720580; calls by dose curve; tested in A549 cells; also: nearly all actives have a fitted effect of over 30% in size
Hits are given with their value; ! = a repeat was not active; [ ] = dose if it differs, or a comment. Unless noted, calls follow the shape of the dose curve; as a rule, active = well fitted curve in the direction sought with a large enough effect; inconclusive = small, poorly fitted or top-dose-only effect, or another doubt; inactive = no such curve, though single readings can be large; an effect the other way counts as inactive or inconclusive.

What do the screens show for `O=C(COc1cccc(C(F)(F)F)c1)Nc1cccnc1`?
Giardia FBPA inh: inactive; HCMV antiviral: -85; FMDV antiviral: inactive; HCV inhibitor: inactive

What do the screens show for `N#C/C(=C\c1ccc(Sc2ccc(Cl)cc2)o1)c1nc2ccccc2[nH]1`?
Giardia FBPA inh: inactive; HCMV antiviral: -68; Vaccinia mCherry: inconclusive; FMDV antiviral: inactive; HCV inhibitor: inconclusive; Vaccinia Venus: inactive

Results for O=C(/C=C/c1ccccc1)c1cc(Br)ccc(=O)c1O ?
Giardia FBPA inh: inactive; HCMV antiviral: -107; FMDV antiviral: inconclusive; HCV inhibitor: inconclusive; Vaccinia Venus: inconclusive

How did COc1ccc(Nc2cc(C(=O)NCCCN(C)C3CCCCC3)c3ccccc3n2)cc1 do in these assays?
HCMV antiviral: -107; Vaccinia mCherry: inactive; FMDV antiviral: inactive; Vaccinia Venus: inactive

What do the screens show for `COc1cc(/C=C/C(=O)Nc2ccc(OC)c(S(=O)(=O)N3CCOCC3)c2)ccc1OC(F)F`?
HCMV antiviral: -85.9; Vaccinia mCherry: inconclusive; FMDV antiviral: inconclusive; HCV inhibitor: 0.251µM; Vaccinia Venus: inconclusive

Results for CC(C)N(C(=O)[C@H]1C[C@H](CC(=O)NCCCn2ccnc2)C(=O)N2CCc3c([nH]c4cc(CCC(=O)N(C)C)ccc34)[C@]12C)C(C)C ?
HCMV antiviral: inactive; Vaccinia mCherry: inactive; FMDV antiviral: inactive; HCV inhibitor: inactive[8.37 µM]; Vaccinia Venus: inactive

How did O=C(N[C@H]1C/C=C\C[C@H](CC(=O)N(CCO)Cc2ccccc2)C(=O)N[C@H](Cc2c[nH]c3ccccc23)COC1=O)OCC1c2ccccc2-c2ccccc21 do in these assays?
HCMV antiviral: inconclusive; Vaccinia mCherry: inactive; FMDV antiviral: inactive; HCV inhibitor: inactive; Vaccinia Venus: inactive

Results for O=C(CCn1c(=O)c2cccn2c2cccnc21)NCCCN1CCN(c2ccc(F)cc2)CC1 ?
HCMV antiviral: inconclusive; Vaccinia mCherry: inactive; FMDV antiviral: inactive; Vaccinia Venus: inactive

What do the screens show for `COCC(=O)N1C[C@H]2CON(C)[C@H]2C[C@H]1c1ccc(N2CCCCC2)cc1`?
HCMV antiviral: inactive; Vaccinia mCherry: inactive; FMDV antiviral: inactive; Vaccinia Venus: inactive

How did CN1C(=O)C(C)(C)c2cc(S(=O)(=O)N3CCN(c4cccc(Cl)c4)CC3)ccc21 do in these assays?
Giardia FBPA inh: inactive; HCMV antiviral: inactive; Vaccinia mCherry: inactive; FMDV antiviral: inactive; HCV inhibitor: inactive; Vaccinia Venus: inactive

What do the screens show for `O=C(NCCCN1CCN(c2ccc(F)cc2)CC1)NC12CC3CC(CC(C3)C1)C2`?
Giardia FBPA inh: inactive; HCMV antiviral: -79; Vaccinia mCherry: inconclusive; FMDV antiviral: inactive; HCV inhibitor: inconclusive; Vaccinia Venus: inactive

What do the screens show for `O=C(/C=C\c1ccccc1)c1ccccc1O`?
Giardia FBPA inh: inactive[12.9 µM]

What do the screens show for `CCOc1ccc(NC(=O)CN(C)C(=O)c2ccc(OCC3CCCO3)cc2)cc1OCC` (stereo not given)?
HCMV antiviral: inconclusive; Vaccinia mCherry: inactive; FMDV antiviral: inactive; HCV inhibitor: inactive; Vaccinia Venus: inactive

Results for CCC(C)Sc1cccc(-c2nc3cc(C)ccn3c2NC2CCCCC2)c1 (stereo not given) ?
HCMV antiviral: inactive; Vaccinia mCherry: 7.94µM!; FMDV antiviral: inconclusive; HCV inhibitor: inconclusive; Vaccinia Venus: inconclusive

What do the screens show for `CCN(CC)CCNC(=O)CCn1c(=O)c2cccn2c2cccnc21`?
HCMV antiviral: inactive; Vaccinia mCherry: inactive; FMDV antiviral: inactive; Vaccinia Venus: inactive

What do the screens show for `Brc1ccc(-c2c[n+]3c(n2-c2ccccc2)SCC3)cc1`?
Giardia FBPA inh: inactive; HCMV antiviral: -73; Vaccinia mCherry: inactive; FMDV antiviral: inconclusive; HCV inhibitor: inactive; Vaccinia Venus: inactive

Results for COC(=O)c1[nH]c2ccc(Br)cc2c1NC(=O)CN1CCN(C2CCCCC2)CC1 ?
Giardia FBPA inh: inactive; HCMV antiviral: inactive; FMDV antiviral: 32µM; HCV inhibitor: 11µM

How did O=Cc1cn(Cc2ccccc2F)c2ccccc12 do in these assays?
Giardia FBPA inh: inactive; HCMV antiviral: -92; Vaccinia mCherry: inconclusive; FMDV antiviral: inactive; HCV inhibitor: inactive; Vaccinia Venus: inactive

Results for O=c1[nH]c(=O)n(Cc2ccco2)c2c1C(C(F)(F)F)(C(F)(F)F)N=C(CCC1CCCCC1)N2 ?
HCMV antiviral: inconclusive; FMDV antiviral: inactive; HCV inhibitor: inactive

How did CC(=O)Nc1cccc(NC(=O)CSc2nc(=O)n(CCCN3CCOCC3)c3c2CCC3)c1 do in these assays?
HCMV antiviral: inactive; Vaccinia mCherry: inactive; FMDV antiviral: inactive; HCV inhibitor: inactive; Vaccinia Venus: inactive

How did COc1ccc(N2CC(C)(C)C[C@H]2/C=C/C(=O)OC(C)(C)C)cc1 do in these assays?
HCMV antiviral: inactive

What do the screens show for `Cc1nnc(SCC(=O)NN2C(=O)NC3(CCCCC3)C2=O)s1`?
Giardia FBPA inh: inactive; HCMV antiviral: -62; Vaccinia mCherry: inactive; FMDV antiviral: inactive; HCV inhibitor: inactive; Vaccinia Venus: inactive

How did Cc1ccc(NC2=CC(=O)C(=O)c3ccccc32)cc1 do in these assays?
Giardia FBPA inh: 5.6µM; HCMV antiviral: -104; FMDV antiviral: inactive; HCV inhibitor: 10µM

What do the screens show for `O=C(C[n+]1ccc(C(=O)c2ccccc2)cc1)Nc1ccc(C(F)(F)F)cc1`?
Giardia FBPA inh: inactive; HCMV antiviral: inactive; Vaccinia mCherry: inconclusive; FMDV antiviral: inactive; HCV inhibitor: 2µM; Vaccinia Venus: inactive

What do the screens show for `CC(C)c1ccc(NC(=O)C2Cc3c(-c4cccc(C(N)=O)c4)ccnc3O2)cc1` (stereo not given)?
HCMV antiviral: inactive; Vaccinia mCherry: inactive; FMDV antiviral: inactive; Vaccinia Venus: inactive

What do the screens show for `COc1cc(C(=O)NCC(c2cccs2)N2CCOCC2)cc(Br)c1OCc1ccccc1` (stereo not given)?
HCMV antiviral: inactive; FMDV antiviral: inactive; HCV inhibitor: 10µM

Results for COc1ccc(NC(=O)/C=C/c2ccc(C)o2)cc1S(=O)(=O)N1CCOCC1 ?
Giardia FBPA inh: inactive; HCMV antiviral: inactive; Vaccinia mCherry: inactive; FMDV antiviral: inactive; HCV inhibitor: inactive; Vaccinia Venus: inactive

Results for COC(=O)C(NC(=O)c1ccco1)(Nc1nc(C2CC2)cs1)C(F)(F)F (stereo not given) ?
Giardia FBPA inh: inactive; HCMV antiviral: -67; Vaccinia mCherry: inactive; FMDV antiviral: inactive; HCV inhibitor: inactive; Vaccinia Venus: inactive

How did CCN(CC)S(=O)(=O)c1ccc2oc(Nc3ccc(OC)cc3OC)nc2c1 do in these assays?
Giardia FBPA inh: inactive; HCMV antiviral: inactive; Vaccinia mCherry: inactive; FMDV antiviral: inactive; HCV inhibitor: 10µM; Vaccinia Venus: inactive

Results for O=C(NC1CCCC1)C(c1cccs1)N(C(=O)c1ccco1)c1ccc2c(c1)OCCO2 (stereo not given) ?
Giardia FBPA inh: inactive; HCMV antiviral: -62; FMDV antiviral: inactive; HCV inhibitor: inconclusive; Vaccinia Venus: inactive
